Compound activity (PubChem)
The list is not random: actives were taken first. Their share in the collection is about 2.4%.
ELG1 DNA repair: inhibitors of ELG1-dependent DNA repair in HEK293T cells; HEK293T ELG1-luciferase reporter, luminescence, 16 h; DNA damage induced by 5-fluorouridine; Potency, µM (doses to about 46.1 µM), inactives show at the highest dose activity change, negative = inhibition, most hits filed as inhibitors; actives 2.3% (n = 330,000); AID 504467; note: % is set by controls: 0 for no effect and ±100 for the full control effect; nearly all actives have a fitted effect of over 55% in size
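Step one: seed 2,000 cells per well. Step two: pin-transfer compound or DMSO alongside 5-fluorouridine. Step three: incubate 16 hr, 37 °C, 5% CO2. Step four: add ONE-Glo, wait 30 min, read luminescence.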
Tb PFK inh: blocks T. brucei phosphofructokinase. O15648. T. brucei PFK, ADP-Glo luminescence. Potency, µM (series often up to 57.5 µM), inactives show at the top dose activity, negative = inhibition, actives largely listed as inhibitors. actives 0.17% (n = 330,000). AID 485367;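 note: 0% = uninhibited 1x PFK enzyme wells and -100% = no-enzyme wells; nearly all actives have a fitted effect of over 60% in size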
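ADP-Glo luminescence quantified ADP after 45 min at room temperature, with 1.25 nM T. brucei PFK, 0.1 mM ATP and 0.5 mM fructose-6-phosphate in pH 8.0 TEA buffer. qHTS titrations up to 57 µM; curves classified by quality.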
Tb PGK inh: inhibitors of T. brucei phosphoglycerate kinase; actives 0.043% (n = 380,000); P07378; Potency, µM (doses to about 57.5 µM), without a hit: at the top dose activity change, negative = inhibition, most hits filed as inhibitors; PGK/GAPDH coupled, Kinase-Glo luminescence, 60 min; note: % is set by controls: 0 for no effect and ±100 for the full control effect; nearly all actives have a fitted effect of over 60% in size
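Luminescent ATP detection (Kinase-Glo Plus) follows a 60-minute room-temperature incubation, with wells lacking PGK as controls. Buffer: 100 mM TEA (pH 7.6), 5 mM MgCl2, 0.01% Tween-20. Coupling enzyme GAPDH (100 nM final) supplies unstable 1,3-BPG in-well.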
PKM2 activator: activators of human pyruvate kinase M2; P14618; purified PKM2, Kinase-Glo ATP luminescence, activation; response scale: 0% is enzyme alone, no compound; Potency, µM (top dose mostly 57.5 µM), without a hit: at the highest dose activation, most hits filed as activators; actives 0.34% (n = 260,000); note: % is set by controls: 0 for no effect and ±100 for the full control effect; nearly all actives have a fitted effect of over 55% in size
Target sequence (P14618 whole entry, looked up): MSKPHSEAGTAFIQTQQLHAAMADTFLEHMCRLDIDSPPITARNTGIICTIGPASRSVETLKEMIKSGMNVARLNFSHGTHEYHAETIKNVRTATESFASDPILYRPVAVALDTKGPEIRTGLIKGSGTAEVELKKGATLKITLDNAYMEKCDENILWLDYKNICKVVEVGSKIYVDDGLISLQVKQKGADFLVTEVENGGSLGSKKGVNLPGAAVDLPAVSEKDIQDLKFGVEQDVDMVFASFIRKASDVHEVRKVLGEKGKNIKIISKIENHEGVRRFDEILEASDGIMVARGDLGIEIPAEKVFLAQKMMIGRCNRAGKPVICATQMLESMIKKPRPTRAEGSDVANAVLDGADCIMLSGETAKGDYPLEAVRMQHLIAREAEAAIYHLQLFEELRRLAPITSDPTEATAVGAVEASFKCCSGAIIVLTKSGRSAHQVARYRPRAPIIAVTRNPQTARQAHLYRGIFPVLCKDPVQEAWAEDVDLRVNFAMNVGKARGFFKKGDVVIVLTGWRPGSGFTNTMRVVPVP
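Purified hPK-M2 (>95%) run at intermediate activity with 0.1 mM ADP and 0.5 mM PEP in 50 mM imidazole pH 7.2, KCl, MgCl2; 1 h room temperature. ATP formed read by Kinase-Glo luminescence; normalized to uninhibited and no-enzyme controls.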
Rango release inh: prevents RanGTP from dissociating the Rango-importin beta complex; AID 540253; O95149+P62826; actives 0.071% (n = 340,000); Biochemical FRET Rango-importin beta, RanGTP-induced dissociation; Potency, µM (top dose mostly 46.1 µM), for inactives: at the top dose activity change, negative = inhibition; calls by dose curve; note: % of control where 0% means no effect; nearly all actives have a fitted effect of over 45% in size
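Rango (0.1 uM)–importin beta (0.25 uM) complex; RanGTP-RCC1 trigger; 45 min RT; CFP/YFP FRET read.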
Rango-impB inh: inhibitors of Rango-importin beta complex formation; Q14974; Rango CFP/YFP FRET sensor + importin beta, 45 min; Potency, µM (titrated, usually from 92.2 µM), inactives show at the highest dose inhibition of complex formation; actives 0.031% (n = 340,000); AID 540263; calls by dose curve;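 note: 0% = DMSO wells and 100% = buffer wells lacking importin beta; nearly all actives have a fitted effect of over 15% in size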
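Inhibition scored from the CFP 486 nm/YFP 530 nm FRET ratio 45 min after adding 0.125 microM importin beta to 50 nM Rango biosensor preincubated 5 min with compound (room temperature, PBS with DTT, Tween-20, BSA). No-importin wells as positive control.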
Starred values were filed as active, the others as inactive. Unless noted, calls come from the whole dose curve; as a rule, active = well fitted curve in the direction sought with a large enough effect; inconclusive = small, poorly fitted or top-dose-only effect, or another doubt; inactive = no such curve, though single readings can be large; an effect the other way counts as inactive or inconclusive. Potency is the fitted concentration of half-maximal effect.

What do the screens show for `COc1ccc(/C=C2\Sc3ccc(C(=O)N4CCN(Cc5ccccc5)CC4)cc3N(C)C2=O)cc1OC`?
ELG1 DNA repair: 23.1µM*; Tb PFK inh: 1.3%; Tb PGK inh: -4.6%; Rango release inh: inconclusive; Rango-impB inh: inconclusive

What do the screens show for `O=C1CSc2ccc(C(=O)Nc3cccc(S(=O)(=O)Nc4ccc(Br)cc4)c3)cc2N1`?
ELG1 DNA repair: 13µM*; Tb PFK inh: inconclusive; PKM2 activator: -16.2%; Rango release inh: 0.3%; Rango-impB inh: -1.1%

What do the screens show for `O=C(Nc1ccc(-c2nc3ccccc3o2)c(O)c1)c1cc(-n2cnnc2)ccc1Cl`?
ELG1 DNA repair: 20.6µM*; Tb PFK inh: 2.1%; Tb PGK inh: -2.0%; PKM2 activator: 10.3%; Rango release inh: 8.7%; Rango-impB inh: 7.7%

What do the screens show for `COc1ccc(N2CCN(C(=O)C3CCCN(S(=O)(=O)c4ccc(C)cc4)C3)CC2)cc1` (stereo not drawn)?
ELG1 DNA repair: 20.6µM*; Tb PFK inh: -11.2%; Tb PGK inh: inactive; Rango release inh: -22.3%; Rango-impB inh: -1.0%

What do the screens show for `CCOC(=O)CN1C(=O)C(C)(C)Oc2ccc(C(=O)Nc3ccccc3)cc21`?
ELG1 DNA repair: 13µM*; Tb PFK inh: 0.6%; Tb PGK inh: -8.2%; PKM2 activator: -12.1%; Rango release inh: 11.7%; Rango-impB inh: inconclusive

How did Oc1ccccc1CNc1ccc(Br)cn1 do in these assays?
ELG1 DNA repair: inconclusive; Tb PFK inh: -3.6%; Tb PGK inh: 0.9%; PKM2 activator: 31.6µM*; Rango release inh: 0.7%; Rango-impB inh: 2.7%

Results for Cn1c(=O)c2c(nc(N/N=C/c3ccc(OC(=O)c4ccco4)cc3)n2Cc2ccc(F)cc2)n(C)c1=O ?
ELG1 DNA repair: 16.4µM*; Tb PFK inh: -6.8%; Tb PGK inh: -7.7%; PKM2 activator: 6.9%; Rango release inh: -17.6%; Rango-impB inh: -5.3%

What do the screens show for `COc1ccc(-c2nc(SCC(=O)Nc3c(C)cc(C)cc3C)n[nH]2)cc1`?
Tb PGK inh: -3.6%

Results for CCOC(=O)c1ccc(NC(=O)c2cccc(S(=O)(=O)N3c4ccccc4CC3C)c2)s1 (stereo not drawn) ?
ELG1 DNA repair: 20.6µM*; Tb PFK inh: -1.3%; Tb PGK inh: -6.8%; PKM2 activator: -4.9%; Rango release inh: 3.3%; Rango-impB inh: -0.1%

What do the screens show for `Cc1nc2ccccn2c1C(=O)NNC(=O)Nc1cccc(C(F)(F)F)c1`?
ELG1 DNA repair: -22.5%; Tb PFK inh: -24.5%; Tb PGK inh: 7.3%; PKM2 activator: -0.5%; Rango release inh: -10.4%; Rango-impB inh: 2.3%

What do the screens show for `Cc1ccc(C(=O)NCCc2ccccc2)cc1S(=O)(=O)N1CCOCC1`?
ELG1 DNA repair: inconclusive; Tb PFK inh: -1.1%; Tb PGK inh: -4.5%; Rango release inh: 5.4%; Rango-impB inh: -0.9%

What do the screens show for `Cc1c(N=Nc2c(-c3ccc([N+](=O)[O-])cc3)[nH]n(C(N)=S)c2=O)cccc1[N+](=O)[O-]`?
ELG1 DNA repair: 2.06µM*; Tb PFK inh: 10.9%; Tb PGK inh: -19.2%; PKM2 activator: 3.3%; Rango release inh: -12.9%; Rango-impB inh: -0.2%

How did Nc1nc(SCC(=O)Nc2ccc(Br)cc2F)n[nH]1 do in these assays?
ELG1 DNA repair: 13.9%; Tb PFK inh: -5.9%; Tb PGK inh: -9.2%; PKM2 activator: 22.4µM*; Rango release inh: 4.8%; Rango-impB inh: 4.4%

How did CCc1ccc(S(=O)(=O)Nc2cc(SCC(=O)O)c(O)c3ccccc23)cc1 do in these assays?
ELG1 DNA repair: inconclusive; Tb PFK inh: -21.2%; Tb PGK inh: -5.4%; PKM2 activator: inconclusive; Rango release inh: -10.8%; Rango-impB inh: 3.4%

What do the screens show for `COc1ccc(N2CCN(C(=O)COc3ccccc3C#N)CC2)cc1`?
Tb PGK inh: -2.2%

What do the screens show for `CCN(CC)c1ccc(S(=O)(=O)N2CCOCC2)cc1NC(=O)CN1CCN(Cc2ccccc2)CC1`?
ELG1 DNA repair: -22.3%; Tb PFK inh: 0.4%; Tb PGK inh: inactive; PKM2 activator: 2.4%; Rango release inh: 1.4%; Rango-impB inh: -4.4%

Results for O=C(C[n+]1cc(-c2ccc(Cl)cc2)n2c1CCC2)Nc1nc(-c2ccc(F)cc2)cs1 ?
ELG1 DNA repair: 10.3%; Tb PFK inh: 2.1%; Tb PGK inh: -14.9%; PKM2 activator: 0.1%; Rango release inh: -6.9%; Rango-impB inh: 0.8%

Results for COc1ccc(C2=C(C)C(=NCCCN3CCN(c4cc(C)ccc4C)CC3)NS2(=O)=O)cc1 ?
Tb PGK inh: -2.0%

How did Cc1cc2ccccc2n1-c1ccc(C(=O)N2CCC(C(=O)NCc3ccc(F)cc3)CC2)s1 do in these assays?
Tb PGK inh: inactive

How did CCOc1cc(N2CCOCC2)c(OCC)cc1NC(=O)c1cccc(S(=O)(=O)N2CCOCC2)c1 do in these assays?
ELG1 DNA repair: 16.4µM*; Tb PFK inh: -5.5%; Tb PGK inh: -4.0%; Rango release inh: 32.6%; Rango-impB inh: 0.8%

What do the screens show for `COc1cccc(S(=O)(=O)N(C)C[C@H]2Oc3cc(Br)ccc3S(=O)(=O)N([C@@H](C)CO)C[C@H]2C)c1`?
Tb PGK inh: 5.4%

Results for CN(C)C(CNC(=O)c1ccc(S(=O)(=O)Nc2cccc(C(F)(F)F)c2)cc1)c1ccco1 (stereo not drawn) ?
ELG1 DNA repair: -2.3%; Tb PFK inh: -1.9%; Tb PGK inh: -1.2%; Rango release inh: -8.6%; Rango-impB inh: inconclusive

Results for CCOC(=O)c1cc(-c2ccc(Cl)cc2)nc2c1c(C)nn2CCC#N ?
ELG1 DNA repair: inconclusive; Tb PFK inh: 3.9%; Tb PGK inh: 11.3%; PKM2 activator: 0.8%; Rango release inh: -10.4%; Rango-impB inh: -5.4%

What do the screens show for `COc1ccc(S(=O)(=O)NCCc2sc(-c3cccc(C)c3)nc2C)cc1`?
Tb PGK inh: 3.1%

What do the screens show for `O=C(NCc1cccnc1)c1ccc(Cl)c(Cl)c1`?
ELG1 DNA repair: 1.7%; Tb PFK inh: -3.8%; Tb PGK inh: -9.9%; PKM2 activator: 0.3%; Rango release inh: inconclusive; Rango-impB inh: 1.6%

Results for O=[N+]([O-])c1cc([N+](=O)[O-])c(Oc2cc(Cl)cc(Cl)c2)cc1NN1CCCCC1 ?
ELG1 DNA repair: inconclusive; Tb PFK inh: 0.8%; Tb PGK inh: inactive; Rango release inh: 12.9%; Rango-impB inh: 0.2%
